What all share (assay): DAPPL (digital affinity profiling via proximity ligation, sequencing); 10 mM Tris-HCl pH 7.5, 50 mM NaCl, 1 mM DTT, 4% glycerol, room temperature, 30 min; GST-TFs on glutathione beads, 16-mer random dsDNA library, 0.1% formaldehyde crosslink after washing; high values mean tight binding
Conditions in all cases: protein: recombinant; tags: N-terminal GST; dsDNA, one strand shown

One assay deals with T1, ELK1 (Homo sapiens, UniProt P19419 1-428).
T1 sequence: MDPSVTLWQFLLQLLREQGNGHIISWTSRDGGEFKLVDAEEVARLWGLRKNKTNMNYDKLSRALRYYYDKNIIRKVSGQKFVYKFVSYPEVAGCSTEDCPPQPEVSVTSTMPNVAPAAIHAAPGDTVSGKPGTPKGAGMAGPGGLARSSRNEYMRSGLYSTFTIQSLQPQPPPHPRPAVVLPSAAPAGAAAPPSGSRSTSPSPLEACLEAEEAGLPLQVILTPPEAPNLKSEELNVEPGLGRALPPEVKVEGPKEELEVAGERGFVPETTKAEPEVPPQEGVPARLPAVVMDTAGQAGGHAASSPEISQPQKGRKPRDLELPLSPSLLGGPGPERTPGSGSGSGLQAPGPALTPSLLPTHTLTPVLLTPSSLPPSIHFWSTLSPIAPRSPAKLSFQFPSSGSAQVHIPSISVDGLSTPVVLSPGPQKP
The method, boiled down: (§1)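 Each value of binding signal is a hexamer's read frequency for a factor divided by the same hexamer's frequency in the tag-only sample. Barcoded, bead-captured GST fusions of human transcription factors made in yeast were pooled with that sample and incubated with 200 nmole of a random double-stranded 16-mer DNA library in Tris/NaCl/DTT/glycerol buffer at room temperature for 30 min. Washing, 0.1% formaldehyde crosslinking, proximity ligation, PCR and Illumina NextSeq500 sequencing followed.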

The next assay has as its target T2, ERG (Homo sapiens, UniProt P11308 1-479).
T2 sequence: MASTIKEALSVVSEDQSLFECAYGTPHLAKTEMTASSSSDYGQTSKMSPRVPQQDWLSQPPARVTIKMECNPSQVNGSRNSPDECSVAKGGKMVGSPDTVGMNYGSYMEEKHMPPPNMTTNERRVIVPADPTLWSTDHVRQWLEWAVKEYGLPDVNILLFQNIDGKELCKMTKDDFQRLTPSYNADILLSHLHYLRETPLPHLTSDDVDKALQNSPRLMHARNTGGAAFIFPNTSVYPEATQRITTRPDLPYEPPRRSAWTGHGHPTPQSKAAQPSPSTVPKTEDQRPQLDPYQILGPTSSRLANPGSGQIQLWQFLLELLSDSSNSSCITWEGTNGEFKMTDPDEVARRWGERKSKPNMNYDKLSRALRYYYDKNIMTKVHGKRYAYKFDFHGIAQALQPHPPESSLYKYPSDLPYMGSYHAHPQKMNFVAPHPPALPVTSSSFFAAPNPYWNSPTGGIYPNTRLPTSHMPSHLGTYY
The essentials: as §1

In another assay the target is T3, EHF (Homo sapiens, UniProt Q9NZC4 1-300).
T3 sequence: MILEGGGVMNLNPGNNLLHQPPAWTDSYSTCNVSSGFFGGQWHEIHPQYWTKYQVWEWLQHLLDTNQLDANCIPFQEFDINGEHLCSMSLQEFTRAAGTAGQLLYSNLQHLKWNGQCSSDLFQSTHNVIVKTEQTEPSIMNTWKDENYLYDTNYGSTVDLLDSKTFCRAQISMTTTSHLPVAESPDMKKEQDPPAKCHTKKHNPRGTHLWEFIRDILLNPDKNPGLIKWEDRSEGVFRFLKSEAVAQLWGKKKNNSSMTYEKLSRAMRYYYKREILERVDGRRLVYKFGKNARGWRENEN
The essentials:
as §1

For another assay, the target named is SPI1 (Homo sapiens, UniProt P17947 1-270). The method, boiled down: as §1
Another assay has as its target ETV5 (Homo sapiens, UniProt P41161 1-510). The method, boiled down:
as §1

The target in another assay is T4, SPIC (Homo sapiens, UniProt Q8N5J4 1-248).
T4 sequence: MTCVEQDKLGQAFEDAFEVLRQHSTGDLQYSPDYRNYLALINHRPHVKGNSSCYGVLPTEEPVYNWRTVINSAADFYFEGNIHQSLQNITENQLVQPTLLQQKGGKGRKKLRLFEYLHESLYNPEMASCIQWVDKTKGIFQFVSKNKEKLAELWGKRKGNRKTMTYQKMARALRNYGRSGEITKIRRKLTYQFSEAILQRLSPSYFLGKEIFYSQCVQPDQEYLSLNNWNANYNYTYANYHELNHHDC
The essentials:
as §1

For another assay, the target named is ELF4 (Homo sapiens, UniProt Q99607 1-663). The method, boiled down: as §1
A further assay addresses T5, ELK4 (Homo sapiens, UniProt P28324-2 1-405).
T5 sequence: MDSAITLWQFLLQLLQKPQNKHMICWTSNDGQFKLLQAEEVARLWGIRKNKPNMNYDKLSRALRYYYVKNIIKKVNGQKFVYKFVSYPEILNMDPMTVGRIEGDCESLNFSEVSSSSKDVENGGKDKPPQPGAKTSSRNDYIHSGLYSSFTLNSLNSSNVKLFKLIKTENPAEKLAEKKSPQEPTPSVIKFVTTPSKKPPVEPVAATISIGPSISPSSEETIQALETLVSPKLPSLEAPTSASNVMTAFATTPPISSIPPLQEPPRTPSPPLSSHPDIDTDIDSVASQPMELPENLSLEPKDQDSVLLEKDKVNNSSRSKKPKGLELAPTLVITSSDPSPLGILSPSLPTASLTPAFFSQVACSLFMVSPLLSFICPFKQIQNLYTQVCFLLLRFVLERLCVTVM
The method, boiled down:
as §1

Another assay concerns the target T6, ELF3 (Homo sapiens, UniProt P78545 1-371).
T6 sequence: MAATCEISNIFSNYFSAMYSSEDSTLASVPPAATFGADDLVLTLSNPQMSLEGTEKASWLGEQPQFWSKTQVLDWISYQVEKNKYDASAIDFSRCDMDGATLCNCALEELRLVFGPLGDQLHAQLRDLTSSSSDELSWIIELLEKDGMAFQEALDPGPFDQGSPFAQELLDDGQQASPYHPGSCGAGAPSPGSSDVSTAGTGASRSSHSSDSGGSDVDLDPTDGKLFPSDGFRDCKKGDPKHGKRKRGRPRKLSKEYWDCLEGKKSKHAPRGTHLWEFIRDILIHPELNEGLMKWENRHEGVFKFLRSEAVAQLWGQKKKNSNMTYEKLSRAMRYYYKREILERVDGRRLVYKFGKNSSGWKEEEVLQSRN
The essentials: as §1

A further assay addresses T7, ERF (Homo sapiens, UniProt P50548 1-548).
T7 sequence: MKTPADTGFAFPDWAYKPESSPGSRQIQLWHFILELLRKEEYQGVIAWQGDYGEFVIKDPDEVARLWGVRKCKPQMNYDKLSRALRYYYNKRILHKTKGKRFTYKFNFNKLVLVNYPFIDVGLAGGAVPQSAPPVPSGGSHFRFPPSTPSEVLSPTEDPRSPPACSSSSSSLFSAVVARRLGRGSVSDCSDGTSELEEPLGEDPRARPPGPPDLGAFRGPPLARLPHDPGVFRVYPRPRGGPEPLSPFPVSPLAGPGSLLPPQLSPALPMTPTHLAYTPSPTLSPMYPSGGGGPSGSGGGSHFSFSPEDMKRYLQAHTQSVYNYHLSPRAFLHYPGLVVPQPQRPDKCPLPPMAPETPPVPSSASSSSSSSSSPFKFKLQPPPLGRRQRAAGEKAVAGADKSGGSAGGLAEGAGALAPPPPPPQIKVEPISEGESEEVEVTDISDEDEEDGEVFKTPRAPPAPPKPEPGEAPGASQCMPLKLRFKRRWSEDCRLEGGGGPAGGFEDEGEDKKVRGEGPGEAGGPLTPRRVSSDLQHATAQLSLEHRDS
The method, boiled down: as §1

A further assay has as its target T8, ETV3L (Homo sapiens, UniProt Q6ZN32 1-361).
T8 sequence: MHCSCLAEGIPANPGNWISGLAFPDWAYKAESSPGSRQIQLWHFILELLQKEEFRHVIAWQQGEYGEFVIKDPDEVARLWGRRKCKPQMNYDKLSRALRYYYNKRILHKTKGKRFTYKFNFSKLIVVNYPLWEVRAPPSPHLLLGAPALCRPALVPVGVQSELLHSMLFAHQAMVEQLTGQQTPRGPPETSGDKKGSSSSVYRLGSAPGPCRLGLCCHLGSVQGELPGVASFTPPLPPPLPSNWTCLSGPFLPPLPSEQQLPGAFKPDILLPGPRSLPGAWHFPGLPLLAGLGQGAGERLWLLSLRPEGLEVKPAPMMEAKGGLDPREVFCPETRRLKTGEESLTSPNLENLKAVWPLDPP
The essentials: as §1

The target of the next assay is T9, ETS2 (Homo sapiens, UniProt P15036 1-469).
T9 sequence: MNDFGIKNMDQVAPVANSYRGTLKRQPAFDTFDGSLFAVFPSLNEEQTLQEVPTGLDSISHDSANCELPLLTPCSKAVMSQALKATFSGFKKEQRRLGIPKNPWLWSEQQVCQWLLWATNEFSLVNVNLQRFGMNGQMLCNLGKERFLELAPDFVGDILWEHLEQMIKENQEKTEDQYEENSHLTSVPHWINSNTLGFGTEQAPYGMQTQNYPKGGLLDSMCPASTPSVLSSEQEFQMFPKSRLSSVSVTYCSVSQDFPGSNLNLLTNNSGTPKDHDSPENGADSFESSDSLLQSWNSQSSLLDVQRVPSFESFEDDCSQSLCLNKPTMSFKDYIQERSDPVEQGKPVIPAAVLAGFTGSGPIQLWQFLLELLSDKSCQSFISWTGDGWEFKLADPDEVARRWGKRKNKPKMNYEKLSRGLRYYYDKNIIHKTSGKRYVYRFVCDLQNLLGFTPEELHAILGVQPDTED
The method, boiled down:
as §1

Another assay addresses T10, SPDEF (Homo sapiens, UniProt O95238 1-335).
T10 sequence: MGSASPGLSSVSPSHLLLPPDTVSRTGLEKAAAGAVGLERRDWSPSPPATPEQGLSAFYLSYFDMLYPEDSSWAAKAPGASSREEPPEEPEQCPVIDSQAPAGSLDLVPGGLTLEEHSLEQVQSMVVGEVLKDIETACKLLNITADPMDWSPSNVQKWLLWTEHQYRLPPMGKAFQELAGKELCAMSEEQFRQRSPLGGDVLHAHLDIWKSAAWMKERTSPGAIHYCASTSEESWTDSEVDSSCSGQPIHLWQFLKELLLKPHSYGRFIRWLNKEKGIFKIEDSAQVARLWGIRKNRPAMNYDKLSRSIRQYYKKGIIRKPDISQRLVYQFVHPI
The essentials:
as §1

For the next assay, the target named is T11, ETV3 (Homo sapiens, UniProt P41162-2 1-143).
T11 sequence: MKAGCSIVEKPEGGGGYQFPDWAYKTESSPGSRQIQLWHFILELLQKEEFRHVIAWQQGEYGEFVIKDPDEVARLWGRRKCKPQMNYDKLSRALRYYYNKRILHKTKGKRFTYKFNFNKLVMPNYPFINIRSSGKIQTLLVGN
The method, boiled down:
as §1

A further assay deals with ETV6 (Homo sapiens, UniProt P41212 1-452). The method, boiled down: as §1
A further assay has as its target ELF1 (Homo sapiens, UniProt P32519 1-619). The method, boiled down: as §1
For the next assay, the target named is SPIB (Homo sapiens, UniProt Q01892 1-262). The method, boiled down:
as §1

The next assay has as its target ETV1 (Homo sapiens, UniProt P50549 1-477). The method, boiled down:
as §1

In a further assay the target is T12, ETV7 (Homo sapiens, UniProt Q9Y603 1-341).
T12 sequence: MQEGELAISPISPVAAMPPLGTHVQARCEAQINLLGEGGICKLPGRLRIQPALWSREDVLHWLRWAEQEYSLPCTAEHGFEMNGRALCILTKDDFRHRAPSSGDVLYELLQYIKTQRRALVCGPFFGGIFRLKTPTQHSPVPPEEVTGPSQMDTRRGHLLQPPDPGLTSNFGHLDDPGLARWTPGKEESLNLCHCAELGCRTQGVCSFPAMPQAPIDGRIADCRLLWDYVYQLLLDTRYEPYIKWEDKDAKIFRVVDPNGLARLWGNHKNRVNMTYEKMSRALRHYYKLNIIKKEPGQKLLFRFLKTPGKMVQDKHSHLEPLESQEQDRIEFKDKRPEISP
The method, boiled down:
as §1

Sequence of ETV6 (P41212 whole entry): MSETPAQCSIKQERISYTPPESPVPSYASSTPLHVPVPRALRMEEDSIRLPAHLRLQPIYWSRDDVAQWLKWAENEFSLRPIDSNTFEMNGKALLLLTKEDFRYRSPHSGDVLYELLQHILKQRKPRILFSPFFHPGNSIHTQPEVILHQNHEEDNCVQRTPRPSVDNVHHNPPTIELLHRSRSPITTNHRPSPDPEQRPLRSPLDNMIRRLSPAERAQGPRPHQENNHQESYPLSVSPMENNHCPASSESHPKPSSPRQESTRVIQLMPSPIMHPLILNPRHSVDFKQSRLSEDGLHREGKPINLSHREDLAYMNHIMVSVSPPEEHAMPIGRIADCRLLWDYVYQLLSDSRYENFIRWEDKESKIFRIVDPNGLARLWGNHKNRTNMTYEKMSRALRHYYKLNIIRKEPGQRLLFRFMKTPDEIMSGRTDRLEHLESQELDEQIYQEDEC
Sequence of ETV5 (P41161 whole entry): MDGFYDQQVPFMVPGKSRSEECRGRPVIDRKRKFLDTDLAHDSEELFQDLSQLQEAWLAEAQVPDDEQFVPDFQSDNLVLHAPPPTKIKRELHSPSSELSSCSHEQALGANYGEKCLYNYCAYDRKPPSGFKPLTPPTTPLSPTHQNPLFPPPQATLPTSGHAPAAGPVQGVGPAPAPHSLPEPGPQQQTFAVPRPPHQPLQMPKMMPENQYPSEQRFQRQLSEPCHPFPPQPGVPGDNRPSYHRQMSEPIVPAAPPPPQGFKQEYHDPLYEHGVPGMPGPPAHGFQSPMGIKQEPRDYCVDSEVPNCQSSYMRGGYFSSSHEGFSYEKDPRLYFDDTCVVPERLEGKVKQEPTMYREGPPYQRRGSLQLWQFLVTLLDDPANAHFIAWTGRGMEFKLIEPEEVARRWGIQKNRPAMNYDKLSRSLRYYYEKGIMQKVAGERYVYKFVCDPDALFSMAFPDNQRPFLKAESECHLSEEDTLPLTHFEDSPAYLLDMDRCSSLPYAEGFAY
Sequence of ELF4 (Q99607 whole entry): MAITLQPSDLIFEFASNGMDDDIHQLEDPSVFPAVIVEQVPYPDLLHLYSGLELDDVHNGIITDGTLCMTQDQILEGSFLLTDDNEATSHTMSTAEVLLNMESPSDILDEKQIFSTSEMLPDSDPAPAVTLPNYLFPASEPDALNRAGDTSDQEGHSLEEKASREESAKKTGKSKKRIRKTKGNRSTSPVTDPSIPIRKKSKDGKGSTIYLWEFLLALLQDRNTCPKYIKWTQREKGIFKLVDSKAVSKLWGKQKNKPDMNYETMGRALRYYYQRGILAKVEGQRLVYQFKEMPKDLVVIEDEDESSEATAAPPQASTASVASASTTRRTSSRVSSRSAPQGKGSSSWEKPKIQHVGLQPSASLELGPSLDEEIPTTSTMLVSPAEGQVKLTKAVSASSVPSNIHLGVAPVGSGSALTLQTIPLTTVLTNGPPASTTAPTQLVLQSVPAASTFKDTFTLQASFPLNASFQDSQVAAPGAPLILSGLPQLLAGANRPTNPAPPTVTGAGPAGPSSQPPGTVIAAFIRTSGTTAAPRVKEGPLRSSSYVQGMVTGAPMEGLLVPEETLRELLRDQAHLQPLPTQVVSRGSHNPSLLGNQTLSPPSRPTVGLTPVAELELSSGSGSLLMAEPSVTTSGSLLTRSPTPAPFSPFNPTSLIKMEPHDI
Sequence of SPIB (Q01892 whole entry): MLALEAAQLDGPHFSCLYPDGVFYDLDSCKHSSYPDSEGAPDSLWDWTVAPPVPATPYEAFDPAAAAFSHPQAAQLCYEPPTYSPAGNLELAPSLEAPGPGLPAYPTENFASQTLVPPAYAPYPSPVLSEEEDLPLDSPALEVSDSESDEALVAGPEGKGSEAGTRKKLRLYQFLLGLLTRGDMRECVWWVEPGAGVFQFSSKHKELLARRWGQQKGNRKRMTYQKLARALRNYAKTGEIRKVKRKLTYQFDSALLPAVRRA
Sequence of ETV1 (P50549 whole entry): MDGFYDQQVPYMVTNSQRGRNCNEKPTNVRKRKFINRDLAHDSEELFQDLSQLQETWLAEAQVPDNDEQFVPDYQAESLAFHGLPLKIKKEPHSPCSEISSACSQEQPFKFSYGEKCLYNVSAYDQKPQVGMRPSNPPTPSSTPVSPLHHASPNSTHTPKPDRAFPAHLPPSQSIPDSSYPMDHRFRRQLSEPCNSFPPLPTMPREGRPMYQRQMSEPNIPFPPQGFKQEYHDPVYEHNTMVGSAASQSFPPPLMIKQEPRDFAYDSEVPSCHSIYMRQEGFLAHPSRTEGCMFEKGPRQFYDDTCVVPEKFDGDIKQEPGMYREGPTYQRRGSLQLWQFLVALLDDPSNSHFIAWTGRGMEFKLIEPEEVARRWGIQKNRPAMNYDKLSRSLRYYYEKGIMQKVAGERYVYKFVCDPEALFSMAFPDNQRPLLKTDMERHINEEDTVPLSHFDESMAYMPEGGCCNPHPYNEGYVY
Sequence of ELF1 (P32519 whole entry): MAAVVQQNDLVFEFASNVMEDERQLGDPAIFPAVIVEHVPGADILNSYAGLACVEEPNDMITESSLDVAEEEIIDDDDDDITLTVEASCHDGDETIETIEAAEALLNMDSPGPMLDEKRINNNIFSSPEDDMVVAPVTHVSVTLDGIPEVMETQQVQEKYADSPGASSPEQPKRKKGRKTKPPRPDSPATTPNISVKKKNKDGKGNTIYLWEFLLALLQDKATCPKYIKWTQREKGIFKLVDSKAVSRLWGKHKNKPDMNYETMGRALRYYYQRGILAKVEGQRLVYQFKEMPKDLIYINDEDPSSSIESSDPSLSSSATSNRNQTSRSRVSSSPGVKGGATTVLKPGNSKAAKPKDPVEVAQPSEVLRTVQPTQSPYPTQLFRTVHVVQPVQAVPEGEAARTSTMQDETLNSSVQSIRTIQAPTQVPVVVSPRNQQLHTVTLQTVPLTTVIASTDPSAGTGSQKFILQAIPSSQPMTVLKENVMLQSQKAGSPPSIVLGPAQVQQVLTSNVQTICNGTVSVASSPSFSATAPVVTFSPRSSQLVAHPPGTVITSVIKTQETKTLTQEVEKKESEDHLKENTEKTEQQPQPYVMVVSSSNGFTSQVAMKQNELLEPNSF

TGGGTG: the binding signal in the assay with ELK1 is 1.09 fold enrichment (6-mer frequency, TF over GST control); with ERG, 1.01 fold enrichment (6-mer frequency, TF over GST control); with EHF it was 1.01 fold enrichment (6-mer frequency, TF over GST control); with SPI1 it was 1 fold enrichment (6-mer frequency, TF over GST control); with ETV5, 1.02 fold enrichment (6-mer frequency, TF over GST control); with SPIC, 1.03 fold enrichment (6-mer frequency, TF over GST control). Moreover, the binding signal with ELF4 is 1.01 fold enrichment (6-mer frequency, TF over GST control); with ELK4, 1.07 fold enrichment (6-mer frequency, TF over GST control); with ELF3, 1.03 fold enrichment (6-mer frequency, TF over GST control); with ERF it was 1.06 fold enrichment (6-mer frequency, TF over GST control); with ETV3L, 1.08 fold enrichment (6-mer frequency, TF over GST control); in the assay with ETS2 it was 1.07 fold enrichment (6-mer frequency, TF over GST control). Further, the binding signal was 1.01 fold enrichment (6-mer frequency, TF over GST control) in the assay with SPDEF; 1 fold enrichment (6-mer frequency, TF over GST control) in the assay with ETV3; 1.21 fold enrichment (6-mer frequency, TF over GST control) with ETV6.
On to TGTTGT, for which the binding signal in the assay with ELK1 was 1.15 fold enrichment (6-mer frequency, TF over GST control); in the assay with ERG, 1.08 fold enrichment (6-mer frequency, TF over GST control); in the assay with ELF1, 1.13 fold enrichment (6-mer frequency, TF over GST control); with EHF, 1.09 fold enrichment (6-mer frequency, TF over GST control); with SPI1 it was 1.1 fold enrichment (6-mer frequency, TF over GST control); in the assay with SPIB it was 1.12 fold enrichment (6-mer frequency, TF over GST control). The binding signal was 1.08 fold enrichment (6-mer frequency, TF over GST control) with ETV5; 1.23 fold enrichment (6-mer frequency, TF over GST control) with SPIC; 1.11 fold enrichment (6-mer frequency, TF over GST control) in the assay with ELF4; 1.24 fold enrichment (6-mer frequency, TF over GST control) in the assay with ELK4; 1.2 fold enrichment (6-mer frequency, TF over GST control) in the assay with ETV1; 1.02 fold enrichment (6-mer frequency, TF over GST control) with ERF. Further, the binding signal is 1.15 fold enrichment (6-mer frequency, TF over GST control) with ETV3L; 1.05 fold enrichment (6-mer frequency, TF over GST control) with ETS2; 1.21 fold enrichment (6-mer frequency, TF over GST control) in the assay with SPDEF; 1.14 fold enrichment (6-mer frequency, TF over GST control) with ETV7; 1.14 fold enrichment (6-mer frequency, TF over GST control) with ETV3; 1.11 fold enrichment (6-mer frequency, TF over GST control) in the assay with ETV6.

(Values after PMC7862700, “An all-to-all approach to the identification of sequence-specific readers for epigenetic DNA modifications on cytosine”.)
